Assay [1] in a line: compounds binding Alexa647 anti-His antibody – biochemical, small-molecule microarray, 635 nm fluorescence, artefact control for SMM control protein annotation, primary screen (AID 1128).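 Note: score merges feature fluorescence with signal-to-noise for each printed compound spot.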 Particulars: higher = more signal.
The subject of assay [2] is Human papillomavirus type 1a E7 protein (residues 1-88). In words: HPV1a E7 small-molecule binders, primary screen, biochemical, small-molecule microarray, residues 1-88, 635 nm (AID 1129). Particulars: small-molecule microarray binding, fluorescence 635 nm; higher = more signal.
Assay [3] deals with Focal adhesion kinase 1 (Homo sapiens) (UniProt Q05397). The assay can be described thus: PTK2 protein binding on printed compound slides – biochemical, small-molecule microarray, 635/667 nm fluorescence, BSA, DTT, primary screen (AID 1130).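 Note: composite of spot emission at 667 nm and signal to noise over triplicate slides.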 Particulars: 635 nm fluorescence, higher = more signal.
The test system of assay [4] is Fibrinogen (Alexa647-labelled). In words: Alexa647-fibrinogen binding to printed small molecules – biochemical, small-molecule microarray, 635/667 nm fluorescence, artefact control for SMM control-protein annotation, profiling panel (AID 1131).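 Note: z-score merges 667 nm fluorescence with per-spot signal-to-noise over triplicate slides.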 Conditions: fibrinogen-A647 binding fluorescence, higher = more signal.
In assay [5] the target is Follistatin (Homo sapiens) (UniProt P19883). The assay can be described thus: FST protein binding to printed compounds – biochemical, small-molecule microarray, 635/667 nm fluorescence, primary screen (AID 1132). Conditions: 635 nm fluorescence, higher = more signal.
Assay [6] concerns the target Fibroblast growth factor 2 (Homo sapiens) (UniProt P09038). In words: basic fibroblast growth factor binding to printed compounds – biochemical, small-molecule microarray, 635/667 nm fluorescence, primary screen (AID 1133). Conditions: FGF2, fluorescence 635/667, higher = more signal.
Assay [7] can be described thus: JC-1 mitochondrial potential readout, lung cancer cells – cell-based, A549, JC-1 fluorescence, basal, 24 h, 100 nL, profiling panel (AID 1138).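 Note: A549 lung adenocarcinoma cells under basal conditions with no added stimulus; test concentration not given here.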 Particulars: higher = more signal.
In another assay the test system is Lefty1. The assay can be described thus: Lefty1 protein binding to printed compounds – biochemical, small-molecule microarray, 635/667 nm fluorescence, primary screen (AID 1139). Particulars: fluorescence 635/667, higher = more signal.
The subject of assay [8] is wheat germ agglutinin (Triticum aestivum), Alexa647-labelled. In words: Alexa647-WGA lectin binding to printed small molecules – biochemical, small-molecule microarray, 635/667 nm fluorescence, artefact control for SMM control-protein annotation, profiling panel (AID 1140).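 Note: score merges 667 nm feature emission with signal to noise over triplicate slides.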 Particulars: WGA-A647 binding, 635 nm fluorescence, higher = more signal.
The target of assay [9] is Luciferin 4-monooxygenase (Photinus pyralis) (UniProt P08659). The assay can be described thus: inhibition of purified Photinus pyralis luciferase – biochemical, luminescence, purified enzyme, 2006 set, primary screen (AID 1141).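 Note: cell-free assay with purified firefly luciferase at 100 ng per well in PBS; test concentration not given here.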 Particulars: purified firefly luciferase, SteadyGlo luminescence, 30 min; higher = more signal, called active from +8 up or from −8 down.
Assay [10] concerns Wnt5a (protein binding on small-molecule microarray). In words: small molecules binding Wnt5a protein – biophysical, small-molecule microarray, 635/667 nm fluorescence, primary screen (AID 1142).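 Note: fluorescence read at 667 nm with signal to noise per printed feature.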 Particulars: 635 nm fluorescence, higher = more signal.
The nature of assay [11]: ATP-based viability of Huh7 replicon cells – cell-based, CellTiter-Glo luminescence, basal, 48 h, cytotoxicity control for HCV replication inhibitor project, primary screen (AID 1143).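 Note: Huh7 hepatoma cells carrying a hepatitis C replication reporter with no stimulus; test concentration not given here.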 Conditions: higher = more signal, called active from +8 up or from −8 down.
Assay [12] in a line: Pseudomonas biofilm growth suppression – PAO1 strain, BacTiter-Glo luminescence, LB-PBS, primary screen (AID 1144). Conditions: P. aeruginosa PAO1 biofilm, 12 h, higher = more signal.
Assay [13] is described as follows: basal CRE-LacZ reporter activity in PC12 – cell-based, unstimulated, primary screen (AID 1145). Conditions: no forskolin, luminescence, 4.5 h, higher = more signal, called active from +8 up or from −8 down.
Assay [14] can be described thus: forskolin-driven CRE-LacZ activity in PC12 – cell-based, CRE-LacZ reporter, forskolin-stimulated, primary screen (AID 1146).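 Note: PC12 cells with 6xCRE LacZ reporter stimulated by forskolin 10 µM; beta-galactosidase reporter signal reflecting CREB driven transcription.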 Conditions: luminescence, 4.5 h, higher = more signal, called active from +8 up or from −8 down.
For assay [15], the target named is Streptavidin (Streptomyces avidinii) (UniProt P22629). In words: compounds binding control protein streptavidin – biophysical, small-molecule microarray, 635/667 nm fluorescence, artefact control for SMM compound annotation, primary screen (AID 1147).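 Note: signal reflects streptavidin binding to arrayed compounds as a control protein.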 Conditions: higher = more signal.
Assay [16] can be described thus: probe aInhba binding on compound microarray – biochemical, small-molecule microarray, 635/667 nm fluorescence, primary screen (AID 1148).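 Note: score merges 667nm spot fluorescence with signal-to-noise for antibody binding to printed compounds.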 Particulars: higher = more signal.
The target in assay [17] is Torsin-1A (Homo sapiens) (UniProt O14656). The assay can be described thus: TOR1A wild-type binding on microarray – cell lysate, small-molecule microarray, lysate, 635/667 nm, primary screen (AID 1149). Particulars: COS7 hTOR1A-WT lysate, 635 nm fluorescence, higher = more signal.
For assay [18] the target is unchanged. The assay can be described thus: torsin A mutant lysate binding on microarrays – cell lysate, small-molecule microarray, COS7 lysate, 635/667 nm fluorescence, primary screen (AID 1150).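 Note: score pools 667 nm emission and signal to noise measuring lysate protein binding.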 Particulars: COS7 hTOR1A mutant lysate, 635 nm fluorescence, higher = more signal.
For assay [19], the system named is Sonic hedgehog protein (Shh). In words: Sonic hedgehog microarray binding compounds – biochemical, small-molecule microarray, 635/667 nm fluorescence, primary screen (AID 1151).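 Note: Shh protein binding to compounds spotted on small-molecule microarray slides; score combines spot fluorescence intensity with signal-to-noise across triplicate slides.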 Particulars: 635 nm fluorescence, higher = more signal.

Data on five compounds can be found in PubChem BioAssay.

Each structure is given as a SMILES string. The source made the active and inactive calls. Unless noted, the rule behind the calls is not given here.

Streptavidin (Streptomyces avidinii), sequence (P22629 whole entry, looked up): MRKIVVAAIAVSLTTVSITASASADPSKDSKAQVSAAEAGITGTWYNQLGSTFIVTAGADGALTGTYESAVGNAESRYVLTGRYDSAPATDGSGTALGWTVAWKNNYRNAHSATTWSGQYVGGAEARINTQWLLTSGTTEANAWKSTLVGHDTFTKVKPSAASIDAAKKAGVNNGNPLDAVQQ
Torsin-1A (Homo sapiens), sequence (O14656 whole entry, looked up): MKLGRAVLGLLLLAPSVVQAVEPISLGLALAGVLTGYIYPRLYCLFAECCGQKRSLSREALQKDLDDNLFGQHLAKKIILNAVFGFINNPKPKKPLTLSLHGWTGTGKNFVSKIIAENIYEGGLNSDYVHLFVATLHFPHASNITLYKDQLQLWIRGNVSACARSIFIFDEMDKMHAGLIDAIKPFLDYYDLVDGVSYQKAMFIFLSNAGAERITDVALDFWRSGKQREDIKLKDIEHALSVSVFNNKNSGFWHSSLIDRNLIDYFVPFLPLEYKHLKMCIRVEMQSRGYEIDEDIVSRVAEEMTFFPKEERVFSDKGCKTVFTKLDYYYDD
Luciferin 4-monooxygenase (Photinus pyralis), sequence (P08659 whole entry, looked up): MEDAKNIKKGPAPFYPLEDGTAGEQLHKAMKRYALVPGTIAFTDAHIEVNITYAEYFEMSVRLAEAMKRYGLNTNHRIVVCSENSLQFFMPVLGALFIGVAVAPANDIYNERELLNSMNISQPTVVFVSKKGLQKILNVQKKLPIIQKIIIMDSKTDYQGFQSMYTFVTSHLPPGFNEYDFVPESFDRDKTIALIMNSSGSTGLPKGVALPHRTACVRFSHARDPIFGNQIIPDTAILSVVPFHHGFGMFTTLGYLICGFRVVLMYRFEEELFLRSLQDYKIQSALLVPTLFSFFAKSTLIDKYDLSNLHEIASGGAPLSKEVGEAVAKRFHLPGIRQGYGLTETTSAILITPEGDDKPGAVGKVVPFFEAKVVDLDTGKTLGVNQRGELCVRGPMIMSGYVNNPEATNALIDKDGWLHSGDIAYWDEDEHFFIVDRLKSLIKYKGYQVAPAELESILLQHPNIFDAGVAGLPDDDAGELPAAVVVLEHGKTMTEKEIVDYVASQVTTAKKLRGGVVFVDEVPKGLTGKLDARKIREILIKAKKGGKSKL
Focal adhesion kinase 1 (Homo sapiens), sequence (Q05397 whole entry, looked up): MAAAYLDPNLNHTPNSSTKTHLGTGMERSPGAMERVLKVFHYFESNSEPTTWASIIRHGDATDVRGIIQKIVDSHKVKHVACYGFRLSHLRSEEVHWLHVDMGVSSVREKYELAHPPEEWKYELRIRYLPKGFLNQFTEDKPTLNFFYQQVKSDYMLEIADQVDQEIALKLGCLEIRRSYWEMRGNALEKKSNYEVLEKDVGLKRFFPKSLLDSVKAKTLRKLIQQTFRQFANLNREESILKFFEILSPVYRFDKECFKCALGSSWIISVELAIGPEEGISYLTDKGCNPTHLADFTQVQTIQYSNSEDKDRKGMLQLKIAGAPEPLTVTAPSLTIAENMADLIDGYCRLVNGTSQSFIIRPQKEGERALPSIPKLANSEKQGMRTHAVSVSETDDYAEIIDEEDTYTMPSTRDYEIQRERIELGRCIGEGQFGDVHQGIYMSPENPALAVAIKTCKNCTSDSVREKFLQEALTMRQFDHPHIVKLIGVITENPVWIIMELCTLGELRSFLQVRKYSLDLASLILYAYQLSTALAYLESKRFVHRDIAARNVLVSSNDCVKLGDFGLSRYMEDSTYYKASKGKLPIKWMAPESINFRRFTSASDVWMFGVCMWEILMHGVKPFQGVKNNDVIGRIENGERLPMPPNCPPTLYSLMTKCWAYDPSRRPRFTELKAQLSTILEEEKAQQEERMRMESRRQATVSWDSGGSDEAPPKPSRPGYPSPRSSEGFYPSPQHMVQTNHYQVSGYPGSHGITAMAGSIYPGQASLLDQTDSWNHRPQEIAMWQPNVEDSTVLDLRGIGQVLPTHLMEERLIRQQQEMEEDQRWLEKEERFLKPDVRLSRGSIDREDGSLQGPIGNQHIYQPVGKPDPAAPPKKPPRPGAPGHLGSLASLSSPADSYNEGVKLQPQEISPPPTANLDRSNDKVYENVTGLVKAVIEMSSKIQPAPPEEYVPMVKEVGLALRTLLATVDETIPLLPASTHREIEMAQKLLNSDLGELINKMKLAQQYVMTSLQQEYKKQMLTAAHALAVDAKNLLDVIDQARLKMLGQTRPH
Follistatin (Homo sapiens), sequence (P19883 whole entry, looked up): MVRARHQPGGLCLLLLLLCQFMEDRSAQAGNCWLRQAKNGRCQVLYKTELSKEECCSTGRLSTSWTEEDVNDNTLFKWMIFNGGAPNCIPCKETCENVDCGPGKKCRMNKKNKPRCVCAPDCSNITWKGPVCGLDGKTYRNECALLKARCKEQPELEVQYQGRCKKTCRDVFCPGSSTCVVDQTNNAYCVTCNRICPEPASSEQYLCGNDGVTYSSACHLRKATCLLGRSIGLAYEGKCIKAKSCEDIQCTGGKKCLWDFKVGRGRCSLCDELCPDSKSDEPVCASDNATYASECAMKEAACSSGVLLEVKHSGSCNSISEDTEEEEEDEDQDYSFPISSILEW
Fibroblast growth factor 2 (Homo sapiens), sequence (P09038 whole entry, looked up): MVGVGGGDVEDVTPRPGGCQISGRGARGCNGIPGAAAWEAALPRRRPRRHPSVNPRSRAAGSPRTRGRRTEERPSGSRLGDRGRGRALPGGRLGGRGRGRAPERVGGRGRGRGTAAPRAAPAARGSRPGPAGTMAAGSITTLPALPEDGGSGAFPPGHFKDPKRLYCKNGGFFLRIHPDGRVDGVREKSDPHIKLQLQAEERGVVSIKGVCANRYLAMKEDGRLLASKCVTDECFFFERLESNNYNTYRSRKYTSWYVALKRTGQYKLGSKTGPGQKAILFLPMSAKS

With `COC(=O)[C@H](C)NC(=O)[C@@H](C)CO`, the composite z-score was determined as 0.548 in assay [1]; 1.2 in assay [2]; 0.48 in [3]; 0.941 in assay [4]; 0.252 in [5]; 0.108 in assay [6]. For the same compound, the composite z-score is 0.602 with Lefty1; 1 in assay [8]; 0.174 in assay [10]; 0.733 in [15]; -0.0313 in assay [16]; 0.927 with Torsin-1A (Homo sapiens) [17]. Further, the results for the composite z-score (with Torsin-1A (Homo sapiens) [18]; in assay [19]) were 0.461 and 0.575, respectively. Besides, the z-score in [7] is -1.08; in [9] it was 0.877 (inactive); in [11], -0.76 (inactive); in assay [12] it was 0.06 (inactive); in assay [13], -0.432 (inactive); in assay [14], 0.17 (inactive).
Consider `COCCOC(=O)N1C(=O)[C@@]2(c3ccccc31)[C@H](C(N)=O)[C@H]1C(=O)O[C@H](c3ccccc3)[C@H](c3ccccc3)N1[C@@H]2c1ccccc1OCCO`, for which the composite z-score in [1] amounted to 2.57; in assay [2], 1.08; in assay [3], 0.29; in assay [4], 0.882; in assay [5], 1.3; in [6], 0.894. Also, the composite z-score with Lefty1 turned out to be 0.533; in [8], 0.98; in [10], 0.491; in assay [15], 0.662; in assay [16], 0.126; in the assay with Torsin-1A (Homo sapiens) [17], 0.918. For the same compound, the figures for the composite z-score (with Torsin-1A (Homo sapiens) [18]; in assay [19]) were 0.815 and 1.19, respectively. Further, the z-score is 0.431 in assay [7]; -1.25 (inactive) in assay [9]; -4.01 (inactive) in [11]; 1.67 (inactive) in [12]; 0.362 (inactive) in assay [13]; 0.406 (inactive) in assay [14].
In the case of `C#CCCCON=C1C[C@@H](O)[C@@H](O)[C@@H]2[C@@H]3C(=O)N([C@@H](C)c4ccccc4)C(=O)[C@@H]3CC[C@H]12`, the composite z-score was 0.449 in [1]; 0.621 in assay [2]; 0.48 in assay [3]; 0.778 in assay [4]; 0.615 in assay [5]; 0.594 in assay [6]. Besides, the composite z-score in the assay on Lefty1 was 0.535; in assay [8] it was 0.203; in assay [10], -0.216; in [15], 0.029; in [16], -0.128; in the assay with Torsin-1A (Homo sapiens) [17] it was 0.258. In addition, the composite z-score came to 0.126 with Torsin-1A (Homo sapiens) [18] and 0.552 in assay [19]. The z-score in assay [7] was -0.887; in assay [9], 0.794 (inactive); in assay [11], -3.38 (inactive); in [12], -0.0158 (inactive); in assay [13], 2.61 (inactive); in assay [14], -0.428 (inactive).
As for `COC(=O)[C@]1(CO)N=C(c2ccc(OCCCO)cc2)O[C@@H]1c1ccccc1N=[N+]=[N-]`, the composite z-score is 1.3 in [1]; 0.541 in assay [2]; -0.277 in [3]; 0.633 in [4]; 1.43 in [5]; 1.6 in [6]. The composite z-score with Lefty1 is 0.83; in [8], -0.119; in [10] it was 0.421; in [15] it was -0.435; in assay [16], 0.0646; with Torsin-1A (Homo sapiens) [17] it was 1.85. The composite z-score in the assay with Torsin-1A (Homo sapiens) [18] worked out at 1.9; in [19], 2.05. The z-score in assay [7] was 0.299; in [9], -1.64 (inactive); in assay [11], 0.159 (inactive); in assay [12] it was 0.393 (inactive); in [13], -0.609 (inactive); in [14], -0.736 (inactive).
Regarding `O=C1C[C@]2(c3ccc([N+](=O)[O-])cc3)C(=O)N(CCN3CCOCC3)c3cc(CO)ccc3[C@H]2N1CC12CC3CC(CC(C3)C1)C2`, the composite z-score is -0.585 in [1]; 0.275 in assay [2]; 0.0816 in assay [3]; -0.724 in [4]; -0.377 in assay [5]; -1.54 in assay [6]. In addition, the composite z-score was -0.424 in the assay with Lefty1; 0.551 in assay [8]; -0.433 in assay [10]; -0.0783 in [15]; -0.122 in assay [16]; -0.967 with Torsin-1A (Homo sapiens) [17]. Further, the results for the composite z-score (in the assay with Torsin-1A (Homo sapiens) [18]; in assay [19]) were -0.862 and -0.509, respectively. Moreover, the z-score in [7] was -0.869; in assay [9], 0.959 (inactive); in assay [11], -1.04 (inactive); in assay [12], -0.954 (inactive); in assay [13], 0.324 (inactive); in assay [14] it was 0.247 (inactive).
